# According to PubChem BioAssay (NCATS):
# Records with an inconclusive call do not appear. Where a call stands in place of a potency, no number is given. Activity calls are given as the source filed them. Unless noted, calls come from the whole dose curve; as a rule, active = well fitted curve in the direction sought with a large enough effect; inconclusive = small, poorly fitted or top-dose-only effect, or another doubt; inactive = no such curve, though single readings can be large; an effect the other way counts as inactive or inconclusive.
# Columns and labels:
# [1] = biological target: Alpha-galactosidase A (Homo sapiens) (UniProt P06280); assay: Counterscreen for Glucocerebrosidase Inhibitors: qHTS Assay for Human alpha-Galactosidase at pH 4.5 (AID 992)
# Sequence of Alpha-galactosidase A (Homo sapiens) (P06280 whole entry, looked up): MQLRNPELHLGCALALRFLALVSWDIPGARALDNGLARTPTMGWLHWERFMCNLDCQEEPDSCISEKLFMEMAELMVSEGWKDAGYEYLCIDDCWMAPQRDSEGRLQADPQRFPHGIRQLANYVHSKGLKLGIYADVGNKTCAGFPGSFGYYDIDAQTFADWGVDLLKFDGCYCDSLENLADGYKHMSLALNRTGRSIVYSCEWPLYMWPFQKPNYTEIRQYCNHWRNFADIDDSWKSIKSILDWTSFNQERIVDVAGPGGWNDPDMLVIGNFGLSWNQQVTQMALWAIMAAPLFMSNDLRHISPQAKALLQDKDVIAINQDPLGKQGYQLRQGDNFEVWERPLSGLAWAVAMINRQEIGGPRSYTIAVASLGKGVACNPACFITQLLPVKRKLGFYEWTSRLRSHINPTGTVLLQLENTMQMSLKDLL
# Outline: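 Human enzyme (2 nM) with 80 uM 4-methylumbelliferyl alpha-D-galactopyranoside in 50 mM citric acid, 0.005% Tween-20, pH 4.5, 20 min at room temperature. Compounds 0.7 nM–77 uM; fluorescence Ex 365/Em 440 after pH 10 stop; AC50 from Hill fits.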
# [2] = biological target: alpha-glucosidase (Oryza sativa, rice) (UniProt Q653V4); assay: Counterscreen for Glucocerebrosidase Inhibitors: qHTS Assay for Rice alpha-Glucosidase at pH 5.0 (AID 997)
# Outline: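 Rice alpha-glucosidase (4 nM final) with 400 uM 4-methylumbelliferyl-alpha-D-glucopyranoside in citrate buffer pH 5.0, 20 min at room temperature, stopped at pH 10; fluorescence 365/440 nm, compounds 0.7 nM–77 uM, AC50 from Hill fits.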
# [3] = biological target: Alpha-galactosidase (Coffea arabica) (UniProt Q42656); assay: Counterscreen for Glucocerebrosidase Inhibitors: qHTS Assay for Coffee Bean alpha-Galactosidase at pH 5.9 (AID 998)
# Sequence of Alpha-galactosidase (Coffea arabica) (Q42656 whole entry, looked up): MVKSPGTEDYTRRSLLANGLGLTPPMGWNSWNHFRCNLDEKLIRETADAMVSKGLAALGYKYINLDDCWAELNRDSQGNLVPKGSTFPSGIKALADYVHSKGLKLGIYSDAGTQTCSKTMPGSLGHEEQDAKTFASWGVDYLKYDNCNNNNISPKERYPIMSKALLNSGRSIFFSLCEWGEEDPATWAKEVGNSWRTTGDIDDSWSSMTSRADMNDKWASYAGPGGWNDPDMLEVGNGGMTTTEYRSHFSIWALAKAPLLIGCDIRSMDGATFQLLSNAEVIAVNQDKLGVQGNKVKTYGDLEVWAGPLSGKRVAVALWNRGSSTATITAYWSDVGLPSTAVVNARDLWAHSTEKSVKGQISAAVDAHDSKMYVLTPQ
# Outline: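 Compounds were titrated from 0.7 nM to 77 uM against green coffee bean alpha-galactosidase (2 nM) using 80 uM fluorogenic 4-methylumbelliferyl substrate. After 20 min at room temperature, reactions were stopped at pH 10 and read by fluorescence.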
# [4] = Validation of Assay for Modulators of Lamin A Splicing (AID 1459; active = well fitted curve in the direction sought with a large enough effect in the signal ratio; the % refers to the signal ratio;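 note: cells exposed to compound for two days before reading; ratio rise marks activators and ratio drop marks inhibitors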)
# Outline: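 HeLa S3 lamin A-EGFP/DsRed2 stable clone, 600 cells/well, Opti-MEM 2% FBS; compounds by pin tool; 48 hrs, 37 °C/5% CO2; Acumen 488 nm scan, objects 10-100 um; GFP/RFP intensity ratio.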
# [5] = qHTS Assay for Lipid Storage Modulators (AID 1519; calls by dose curve); details: Drosophila S3 cells, BODIPY lipid droplet/cell ratio, laser cytometry, cells loaded with oleic acid
# Outline: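 Cells seeded at 5,000 per well were treated with compounds over a concentration series and loaded with oleic acid (400 uM, as added). Lipid droplet fluorescence (488 nm excitation, 500-530 nm channel) was read by laser-scanning cytometry and normalized to 20 uM Triacsin C.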
# [6] = biological target: DNA repair nuclease/redox regulator APEX1 (Homo sapiens) (UniProt P27695); assay: qHTS Validation Assay for Inhibitors of the Human Apurinic/apyrimidinic Endonuclease 1 (APE1) (AID 1705; note: potency is the fitted concentration of half-maximal effect;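 for activity change, negative = inhibition: TAMRA fluorescence gain over two minutes as APE1 cuts a quenched THF abasic duplex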)
# Sequence of DNA repair nuclease/redox regulator APEX1 (Homo sapiens) (P27695 whole entry, looked up): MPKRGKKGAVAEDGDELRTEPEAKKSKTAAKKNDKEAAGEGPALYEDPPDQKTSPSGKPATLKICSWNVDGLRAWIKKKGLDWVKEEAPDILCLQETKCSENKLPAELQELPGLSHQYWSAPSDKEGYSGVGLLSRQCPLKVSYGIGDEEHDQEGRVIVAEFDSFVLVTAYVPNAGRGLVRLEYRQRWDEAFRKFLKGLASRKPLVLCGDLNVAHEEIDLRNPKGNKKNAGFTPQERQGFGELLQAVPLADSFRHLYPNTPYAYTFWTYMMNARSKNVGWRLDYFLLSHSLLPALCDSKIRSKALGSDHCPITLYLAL
# Outline: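 qHTS, 1536-well. APE1 + cpd 15 min RT → 50 nM TAMRA/BHQ-2 THF-abasic dsDNA substrate → kinetic fluorescence, 3 reads/60 s; delta(read3−read1) = reaction progress. No-enzyme buffer = negative control.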
# [7] = Counterscreen for APE1 Inhibitors: Fluorescent Dye Displacement Validation Assay (AID 1707)
# Outline: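 Thiazole Orange (250 nM) bound to 50 nM TAMRA-labelled dsDNA with tetrahydrofuran abasic site; displacement by DNA-binding compounds lowers fluorescence. Buffer 50 mM Tris-HCl pH 7.5, 50 mM NaCl, 2 mM MgCl2, 0.01% Tween-20; endpoint read at 480/540 nm.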
# [8] = qHTS for differential inhibitors of proliferation of Plasmodium falciparum line 7G8 (AID 1815);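 note: parasite growth measured after three days of incubation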; note: potency is the fitted concentration of half-maximal effect
# [9] = qHTS for differential inhibitors of proliferation of Plasmodium falciparum line GB4 (AID 1816); details: Potency: Plasmodium falciparum GB4 proliferation inhibition;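 note: parasite growth measured after 72 h incubation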; note: potency is the fitted concentration of half-maximal effect
# [10] = qHTS for differential inhibitors of proliferation of Plasmodium falciparum line Dd2 (AID 1882); details: Potency: Plasmodium falciparum Dd2 proliferation inhibition; note: nearly all actives have a fitted effect of over 65% in size
# Outline: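 Dd2-infected erythrocytes (0.3% parasitemia, 2.5% hematocrit final) incubated with compound 72 h at 37 C, 5% CO2; lysed with saponin/Triton buffer containing SYBR Green I, incubated overnight in the dark, then read by fluorescence (485/535 nm). Normalized to 0.29 uM artemisinin and DMSO.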
# [11] = qHTS for differential inhibitors of proliferation of Plasmodium falciparum line HB3 (AID 1886); details: Potency: Plasmodium falciparum HB3 proliferation inhibition;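 note: parasites grown with compound for 72 h before SYBR Green readout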; note: potency is the fitted concentration of half-maximal effect
# [12] = Cell Viability - LYMP2-024 (AID 988); note: nearly all actives have a fitted effect of over 60% in size
# Outline: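 Human lymphoblastoid LYMP2-024 cells (2500/well) rested 5 hr, then treated with compound for 24 hr at 37 C in complete medium. Viability was measured as intracellular ATP by CellTiter-Glo luminescence. AC50 values came from Hill-equation fits.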
# [13] = Cell Viability - LYMP2-026 (AID 989); note: nearly all actives have a fitted effect of over 50% in size
# Outline: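 Human lymphoblastoid LYMP2-026 cells, 2500/well, exposed to compound 24 h at 37 C in complete medium. Viability as intracellular ATP by CellTiter-Glo luminescence; AC50 from Hill fits of qHTS concentration-response.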
# [14] = Cell Viability - LYMP1-002 - Assay at 24 hr (AID 993)
# Outline: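 Human lymphoblastoid LYMP1-002 cells (2500/well) treated 24 h at 37 °C; viability as intracellular ATP by CellTiter-Glo luminescence. Tetraoctylammonium bromide as positive control; AC50 from Hill-equation fits of qHTS concentration-response.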
# [15] = Cell Viability - LYMP1-002 - Assay at 40 hr (AID 994); note: nearly all actives have a fitted effect of over 60% in size
# Outline: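 LYMP1-002 human lymphoblastoid cells (2500/well, complete medium) were treated with compounds for 40 hr at 37 C. Intracellular ATP was measured by CellTiter-Glo luminescence, and AC50 values came from Hill-equation fits of concentration-response data; tetraoctylammonium bromide was the positive control.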
# [16] = biological target: Endonuclease 4 (Escherichia coli (strain K12)) (UniProt P0A6C1); assay: Counterscreen for APE1 Inhibitors: qHTS Validation Assay for Inhibitors of Endonuclease IV (AID 1708)
# Outline: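 qHTS concentration-response format; LOPAC1280 tested under APE1-screen conditions. 2 nM enzyme, 15 min compound preincubation at RT, then 50 nM TAMRA/BHQ-2 abasic substrate; kinetic fluorescence read, three reads at 60 s intervals.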
# [17] = qHTS for differential inhibitors of proliferation of Plasmodium falciparum line 3D7 (AID 1876);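 note: parasite growth measured after three days of culture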
# [18] = qHTS for differential inhibitors of proliferation of Plasmodium falciparum line D10 (AID 1877);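 note: parasites grown with compound for 72 h before DNA staining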
# [19] = qHTS for differential inhibitors of proliferation of Plasmodium falciparum line W2 (AID 1883); details: Potency: Plasmodium falciparum W2 proliferation inhibition;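 note: parasites grown with compound for 72 h before lysis and staining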
# [20] = qHTS Assay for Modulators of Human Peripheral Myelin Protein 22 (PMP22) Expression/Activity (AID 1967; active = well fitted curve in the direction sought with a large enough effect in the signal ratio; the % refers to the signal ratio)
# Outline: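 Luminescence ratio of Pmp22 promoter-driven green luciferase to EF-alpha-driven red luciferase, in engineered mouse MSC80 Schwann cells, served as read-out. Compounds were incubated 24h; untreated cells defined 0% Activity; curves were classified by r2, magnitude and activity.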
# [21] = measured here: cell count channel max response
# [22] = measured here: lipid channel max response
compound,measurement,setting,value
CCCCC/C=C\C/C=C\C/C=C\C/C=C\CCCC(=O)NCC(=O)O,outcome,[1],inactive
same,outcome,[2],inactive
same,outcome,[3],inactive
same,outcome,[4],inactive
same,"activity change, negative = inhibition",[5]; at 57.5 µM (top of the series),-0.69% (inactive)
same,max response,[5]; [21],64.5%
same,max response,[5]; [22],63.6%
same,Potency,[6],28.2 µM (active)
same,outcome,[7],inactive
same,Potency,[8],14.1 µM (active)
same,Potency,[9],14.1 µM (active)
same,Potency,[10],inactive
same,Potency,[11],14.1 µM (active)
NCCc1ccc(O)cc1,outcome,[12],inactive
same,outcome,[13],inactive
same,outcome,[1],inactive
same,Potency,[14],inactive
same,Potency,[15],inactive
same,outcome,[2],inactive
same,outcome,[3],inactive
same,outcome,[4],inactive
same,Potency,[6],inactive
same,outcome,[7],inactive
same,outcome,[16],inactive
same,Potency,[8],inactive
same,Potency,[9],inactive
same,Potency,[17],inactive
same,Potency,[18],inactive
same,Potency,[10],inactive
same,Potency,[19],inactive
same,Potency,[11],inactive
same,outcome,[20],inactive
CCC1(c2ccc(N)cc2)CCC(=O)NC1=O (stereo not drawn),outcome,[4],inactive
same,Potency,[6],inactive
same,outcome,[7],inactive
same,outcome,[16],inactive
same,Potency,[8],inactive
same,Potency,[9],inactive
same,Potency,[17],inactive
same,Potency,[18],inactive
same,Potency,[10],inactive
same,Potency,[19],inactive
same,Potency,[11],inactive
CC[N+](CC)(CC)CCOc1cccc(OCC[N+](CC)(CC)CC)c1OCC[N+](CC)(CC)CC,outcome,[3],inactive
same,"activity change, negative = inhibition",[5]; at 25.7 µM (top of the series),0.548% (inactive)
same,max response,[5]; [21],-4.51%
same,max response,[5]; [22],-4.34%
same,outcome,[16],inactive
